From the supplement of paper PMC11732987, “Enantioselective OTUD7B fragment discovery through chemoproteomics screening and high-throughput optimisation” (Communications Chemistry, 2025)

Tests used:
Assay in all cases: log2 ratio of Biotin-Ahx-Ub-VS probe labelling (fragment/DMSO); higher = less target engagement (more negative = stronger competition), active = hit call of the paper (q ≤ 0.05, log2 ratio ≤ -1)
Settings in all cases: compound concentration: 200 uM; treatment time: 3 h
USP34 = USP34 (UniProt Q70CQ2)
Sequence of USP34 (Q70CQ2 whole entry, the tested form may be a part): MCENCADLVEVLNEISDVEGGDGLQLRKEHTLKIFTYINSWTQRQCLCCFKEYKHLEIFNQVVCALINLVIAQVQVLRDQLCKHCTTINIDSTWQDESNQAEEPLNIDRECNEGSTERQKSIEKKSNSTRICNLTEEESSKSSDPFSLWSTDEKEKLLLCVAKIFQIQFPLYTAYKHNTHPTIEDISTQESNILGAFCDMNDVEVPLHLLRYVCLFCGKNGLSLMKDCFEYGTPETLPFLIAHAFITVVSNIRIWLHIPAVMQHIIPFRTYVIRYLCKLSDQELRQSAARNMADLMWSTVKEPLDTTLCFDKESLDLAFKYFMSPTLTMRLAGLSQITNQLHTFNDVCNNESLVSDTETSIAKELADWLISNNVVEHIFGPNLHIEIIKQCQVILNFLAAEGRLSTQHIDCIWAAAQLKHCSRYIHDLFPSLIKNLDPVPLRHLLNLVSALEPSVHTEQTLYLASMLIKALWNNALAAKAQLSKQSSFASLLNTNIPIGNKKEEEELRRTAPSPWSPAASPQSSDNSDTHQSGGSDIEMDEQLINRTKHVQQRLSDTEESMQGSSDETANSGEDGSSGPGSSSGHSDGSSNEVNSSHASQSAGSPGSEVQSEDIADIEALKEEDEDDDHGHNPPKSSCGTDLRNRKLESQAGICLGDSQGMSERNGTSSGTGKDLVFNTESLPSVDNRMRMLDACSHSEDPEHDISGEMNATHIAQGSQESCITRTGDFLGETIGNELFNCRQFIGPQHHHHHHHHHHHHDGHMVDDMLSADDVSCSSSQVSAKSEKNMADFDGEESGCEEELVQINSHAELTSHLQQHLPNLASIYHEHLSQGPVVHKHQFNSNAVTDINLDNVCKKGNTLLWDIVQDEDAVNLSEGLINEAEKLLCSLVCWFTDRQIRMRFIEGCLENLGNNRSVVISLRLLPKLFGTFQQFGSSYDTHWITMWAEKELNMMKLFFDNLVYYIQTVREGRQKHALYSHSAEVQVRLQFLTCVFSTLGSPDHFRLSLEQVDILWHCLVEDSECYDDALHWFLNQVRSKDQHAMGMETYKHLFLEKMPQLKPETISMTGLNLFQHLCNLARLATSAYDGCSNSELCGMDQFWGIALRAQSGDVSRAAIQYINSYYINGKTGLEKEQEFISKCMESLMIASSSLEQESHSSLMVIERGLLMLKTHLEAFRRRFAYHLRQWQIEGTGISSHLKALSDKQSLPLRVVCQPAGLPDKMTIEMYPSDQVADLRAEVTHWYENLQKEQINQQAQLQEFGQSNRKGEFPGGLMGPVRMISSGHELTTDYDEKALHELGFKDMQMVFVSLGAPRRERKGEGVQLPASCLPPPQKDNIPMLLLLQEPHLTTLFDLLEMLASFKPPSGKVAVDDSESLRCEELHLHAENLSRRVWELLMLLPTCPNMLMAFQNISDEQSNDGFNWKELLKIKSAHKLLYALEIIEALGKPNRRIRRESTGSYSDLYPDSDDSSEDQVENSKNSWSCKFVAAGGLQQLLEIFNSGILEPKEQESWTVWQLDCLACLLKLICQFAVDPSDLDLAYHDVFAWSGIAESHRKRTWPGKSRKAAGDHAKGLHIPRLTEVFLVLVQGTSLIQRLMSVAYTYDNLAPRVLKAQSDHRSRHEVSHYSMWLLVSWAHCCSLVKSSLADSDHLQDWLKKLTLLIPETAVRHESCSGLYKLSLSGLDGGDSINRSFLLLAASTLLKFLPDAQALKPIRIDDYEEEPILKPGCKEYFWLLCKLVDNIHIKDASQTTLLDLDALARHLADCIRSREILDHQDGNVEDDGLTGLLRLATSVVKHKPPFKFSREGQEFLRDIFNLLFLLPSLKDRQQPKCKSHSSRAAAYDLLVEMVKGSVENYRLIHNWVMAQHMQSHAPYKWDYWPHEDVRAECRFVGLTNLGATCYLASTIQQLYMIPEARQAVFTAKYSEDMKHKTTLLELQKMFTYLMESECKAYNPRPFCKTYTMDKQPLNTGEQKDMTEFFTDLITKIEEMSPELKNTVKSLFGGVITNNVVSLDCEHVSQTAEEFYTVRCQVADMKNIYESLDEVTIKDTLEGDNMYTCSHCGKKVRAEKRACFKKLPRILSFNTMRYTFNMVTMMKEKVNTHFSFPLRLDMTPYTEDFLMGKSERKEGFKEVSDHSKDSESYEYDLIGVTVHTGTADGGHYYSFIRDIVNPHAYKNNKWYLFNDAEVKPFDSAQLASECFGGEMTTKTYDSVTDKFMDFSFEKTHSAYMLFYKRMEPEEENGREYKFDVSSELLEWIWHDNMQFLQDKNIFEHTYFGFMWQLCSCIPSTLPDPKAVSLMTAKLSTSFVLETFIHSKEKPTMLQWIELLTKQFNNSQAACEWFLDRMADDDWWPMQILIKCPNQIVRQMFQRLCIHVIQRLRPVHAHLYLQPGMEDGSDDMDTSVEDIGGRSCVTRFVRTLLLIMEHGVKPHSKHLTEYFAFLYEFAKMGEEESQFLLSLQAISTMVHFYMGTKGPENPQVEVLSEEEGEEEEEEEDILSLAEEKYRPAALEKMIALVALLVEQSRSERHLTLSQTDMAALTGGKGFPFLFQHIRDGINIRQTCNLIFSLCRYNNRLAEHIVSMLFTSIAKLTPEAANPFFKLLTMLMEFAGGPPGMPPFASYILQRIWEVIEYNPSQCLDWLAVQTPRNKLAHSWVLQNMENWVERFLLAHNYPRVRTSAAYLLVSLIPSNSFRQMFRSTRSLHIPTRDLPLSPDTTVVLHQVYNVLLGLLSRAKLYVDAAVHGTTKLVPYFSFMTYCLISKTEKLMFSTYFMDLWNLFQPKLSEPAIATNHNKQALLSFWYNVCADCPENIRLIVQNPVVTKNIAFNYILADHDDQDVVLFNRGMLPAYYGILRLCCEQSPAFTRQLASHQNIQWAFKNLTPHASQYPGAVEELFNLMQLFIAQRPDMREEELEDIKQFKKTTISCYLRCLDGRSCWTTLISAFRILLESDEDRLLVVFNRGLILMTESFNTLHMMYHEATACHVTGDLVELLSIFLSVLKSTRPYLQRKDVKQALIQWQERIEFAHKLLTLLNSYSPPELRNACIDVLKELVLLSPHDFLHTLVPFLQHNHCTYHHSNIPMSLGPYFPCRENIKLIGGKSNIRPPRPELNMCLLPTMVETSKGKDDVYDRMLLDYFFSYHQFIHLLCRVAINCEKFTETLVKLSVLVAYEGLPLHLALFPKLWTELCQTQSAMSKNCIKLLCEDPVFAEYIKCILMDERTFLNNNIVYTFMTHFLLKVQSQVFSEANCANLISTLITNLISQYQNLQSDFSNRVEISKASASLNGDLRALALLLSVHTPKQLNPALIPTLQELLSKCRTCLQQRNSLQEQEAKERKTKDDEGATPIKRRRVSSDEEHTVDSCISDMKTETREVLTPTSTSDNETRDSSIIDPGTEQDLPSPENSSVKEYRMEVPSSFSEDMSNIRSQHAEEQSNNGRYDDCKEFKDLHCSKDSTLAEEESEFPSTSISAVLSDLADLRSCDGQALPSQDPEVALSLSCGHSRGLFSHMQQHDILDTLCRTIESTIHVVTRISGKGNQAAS
How it was run: (§1)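 Fragment (200 µM) or vehicle was incubated for 3 h with triplicate HEK293T lysate samples of 495 µg, which were then treated with Biotin-Ahx-Ub-VS at 0.5 µM final for 1 h. Labelled DUBs were enriched on NeutrAvidin, digested with LysC and trypsin, and analysed by diaPASEF LC-MS/MS. Values are average log2 fragment/vehicle ratios from an unpaired t-test on global-median-normalised Spectronaut label-free quantities, using proteins with ≥2 unique peptides.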

USP36 = molecular target: T1, USP36 (UniProt Q9P275)
T1 sequence (whole entry): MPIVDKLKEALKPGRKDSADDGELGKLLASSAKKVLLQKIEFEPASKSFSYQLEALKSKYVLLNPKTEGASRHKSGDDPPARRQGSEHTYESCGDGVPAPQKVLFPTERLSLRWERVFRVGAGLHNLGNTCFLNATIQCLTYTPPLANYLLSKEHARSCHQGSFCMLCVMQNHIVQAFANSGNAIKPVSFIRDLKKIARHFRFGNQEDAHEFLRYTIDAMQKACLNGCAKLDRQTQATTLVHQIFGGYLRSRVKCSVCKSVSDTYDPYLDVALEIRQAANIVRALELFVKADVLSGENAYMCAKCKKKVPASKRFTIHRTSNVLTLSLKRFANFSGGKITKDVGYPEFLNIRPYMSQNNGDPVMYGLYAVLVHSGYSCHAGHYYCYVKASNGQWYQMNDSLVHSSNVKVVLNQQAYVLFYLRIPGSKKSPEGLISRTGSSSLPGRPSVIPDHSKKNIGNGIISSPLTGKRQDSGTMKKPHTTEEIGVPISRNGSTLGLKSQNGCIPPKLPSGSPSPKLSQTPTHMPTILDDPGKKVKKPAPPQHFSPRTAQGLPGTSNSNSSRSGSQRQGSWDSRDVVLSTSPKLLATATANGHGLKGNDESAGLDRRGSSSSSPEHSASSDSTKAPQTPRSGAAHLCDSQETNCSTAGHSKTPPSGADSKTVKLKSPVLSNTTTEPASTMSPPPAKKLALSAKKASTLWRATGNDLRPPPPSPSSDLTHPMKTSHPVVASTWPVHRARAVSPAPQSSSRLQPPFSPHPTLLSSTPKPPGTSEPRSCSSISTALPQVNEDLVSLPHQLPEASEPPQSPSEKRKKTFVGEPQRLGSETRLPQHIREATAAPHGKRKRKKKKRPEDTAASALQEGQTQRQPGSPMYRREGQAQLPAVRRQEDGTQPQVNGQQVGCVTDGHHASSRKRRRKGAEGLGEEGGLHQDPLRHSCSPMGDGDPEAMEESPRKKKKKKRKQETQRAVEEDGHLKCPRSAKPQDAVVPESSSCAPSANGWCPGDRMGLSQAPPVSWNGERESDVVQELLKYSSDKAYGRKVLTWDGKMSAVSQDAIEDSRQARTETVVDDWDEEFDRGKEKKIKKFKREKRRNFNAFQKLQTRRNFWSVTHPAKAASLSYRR
How it was run: as §1

USP38 = molecular target: T2, USP38 (UniProt Q8NB14)
T2 sequence (whole entry): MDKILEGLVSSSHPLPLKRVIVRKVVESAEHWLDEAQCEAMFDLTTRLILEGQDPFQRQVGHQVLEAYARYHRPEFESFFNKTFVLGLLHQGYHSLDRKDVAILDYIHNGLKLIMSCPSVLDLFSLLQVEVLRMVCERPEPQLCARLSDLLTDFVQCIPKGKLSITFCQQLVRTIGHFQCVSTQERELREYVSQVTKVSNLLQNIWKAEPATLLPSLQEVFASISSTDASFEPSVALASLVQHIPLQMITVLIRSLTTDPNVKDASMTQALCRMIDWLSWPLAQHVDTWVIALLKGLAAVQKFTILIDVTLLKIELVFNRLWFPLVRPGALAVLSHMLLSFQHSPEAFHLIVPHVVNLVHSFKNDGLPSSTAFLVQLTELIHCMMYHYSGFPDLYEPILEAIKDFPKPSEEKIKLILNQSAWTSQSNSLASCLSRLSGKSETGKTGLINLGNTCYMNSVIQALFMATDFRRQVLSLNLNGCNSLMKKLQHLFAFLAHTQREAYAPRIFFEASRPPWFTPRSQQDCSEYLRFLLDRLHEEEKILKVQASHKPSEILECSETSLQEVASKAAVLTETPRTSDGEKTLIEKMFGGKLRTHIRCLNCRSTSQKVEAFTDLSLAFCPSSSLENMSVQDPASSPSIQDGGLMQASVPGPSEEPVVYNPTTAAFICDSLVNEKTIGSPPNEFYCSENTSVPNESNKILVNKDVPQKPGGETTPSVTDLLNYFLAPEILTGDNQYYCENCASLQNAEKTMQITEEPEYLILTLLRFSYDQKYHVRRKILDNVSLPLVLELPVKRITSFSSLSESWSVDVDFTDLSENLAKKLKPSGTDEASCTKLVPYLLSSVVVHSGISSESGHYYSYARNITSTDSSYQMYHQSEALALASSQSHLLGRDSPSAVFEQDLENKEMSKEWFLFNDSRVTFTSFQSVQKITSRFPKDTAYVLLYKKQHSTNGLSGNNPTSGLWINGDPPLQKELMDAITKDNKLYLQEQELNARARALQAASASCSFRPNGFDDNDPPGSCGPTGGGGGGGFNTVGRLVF
How it was run: as §1

USP39 = molecular target: T3, USP39 (UniProt Q53GS9)
T3 sequence (whole entry): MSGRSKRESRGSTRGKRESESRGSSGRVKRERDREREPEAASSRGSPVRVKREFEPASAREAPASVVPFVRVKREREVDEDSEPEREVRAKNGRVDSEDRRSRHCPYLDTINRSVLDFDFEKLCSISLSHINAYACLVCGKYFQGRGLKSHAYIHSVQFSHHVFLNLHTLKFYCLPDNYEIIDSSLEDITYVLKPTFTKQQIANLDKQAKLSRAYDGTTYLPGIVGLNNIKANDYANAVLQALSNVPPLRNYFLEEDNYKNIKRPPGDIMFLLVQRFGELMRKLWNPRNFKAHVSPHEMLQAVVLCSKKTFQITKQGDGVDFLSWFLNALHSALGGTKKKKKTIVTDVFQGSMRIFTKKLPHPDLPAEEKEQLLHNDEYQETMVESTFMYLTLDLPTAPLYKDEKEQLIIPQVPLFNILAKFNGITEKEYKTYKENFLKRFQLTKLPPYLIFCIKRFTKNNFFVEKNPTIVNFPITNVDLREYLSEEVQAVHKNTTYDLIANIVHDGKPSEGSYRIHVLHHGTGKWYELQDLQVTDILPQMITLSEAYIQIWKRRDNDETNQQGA
How it was run: as §1

USP4 = molecular target: T4, USP4 (UniProt Q13107)
T4 sequence (whole entry): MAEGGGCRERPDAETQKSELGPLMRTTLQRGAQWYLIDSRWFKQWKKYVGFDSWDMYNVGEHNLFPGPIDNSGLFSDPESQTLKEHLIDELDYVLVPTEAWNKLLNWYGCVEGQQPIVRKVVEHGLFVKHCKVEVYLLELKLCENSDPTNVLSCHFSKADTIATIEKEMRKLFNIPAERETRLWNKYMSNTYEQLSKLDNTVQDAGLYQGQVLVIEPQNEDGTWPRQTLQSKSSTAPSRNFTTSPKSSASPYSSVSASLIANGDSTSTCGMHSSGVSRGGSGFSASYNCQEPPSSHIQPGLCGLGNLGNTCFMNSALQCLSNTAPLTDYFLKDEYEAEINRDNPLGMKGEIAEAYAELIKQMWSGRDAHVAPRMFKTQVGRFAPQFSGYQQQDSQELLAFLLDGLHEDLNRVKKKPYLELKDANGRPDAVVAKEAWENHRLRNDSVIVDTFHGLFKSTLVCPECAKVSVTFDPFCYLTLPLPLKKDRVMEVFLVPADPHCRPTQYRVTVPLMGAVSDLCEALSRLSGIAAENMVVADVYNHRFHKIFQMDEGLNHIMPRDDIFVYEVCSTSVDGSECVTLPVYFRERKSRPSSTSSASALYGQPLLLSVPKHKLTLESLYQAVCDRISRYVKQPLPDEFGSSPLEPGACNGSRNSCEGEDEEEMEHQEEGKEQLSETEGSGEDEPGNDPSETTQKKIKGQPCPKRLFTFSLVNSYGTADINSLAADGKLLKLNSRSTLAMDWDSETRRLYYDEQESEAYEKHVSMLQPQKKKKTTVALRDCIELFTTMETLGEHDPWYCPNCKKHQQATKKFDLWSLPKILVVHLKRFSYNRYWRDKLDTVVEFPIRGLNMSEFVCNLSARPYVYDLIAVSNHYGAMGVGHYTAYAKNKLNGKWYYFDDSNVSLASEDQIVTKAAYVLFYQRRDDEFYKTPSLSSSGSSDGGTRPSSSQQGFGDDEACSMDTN
How it was run: as §1

Measured: log2 ratio of Biotin-Ahx-Ub-VS probe labelling

Cc1ccc(C)c(Oc2ccc(CNC(=O)CCl)cn2)c1.Cl
inactive: USP34 -0.224 | USP36 -0.158 | USP38 -0.222 | USP39 0.00552 | USP4 -0.39
